# Hits are enriched below; roughly 14% of the tested compounds scored in any of these assays.
# Pf growth 48h – inhibits P. falciparum growth in the first generation, 48 h | P. falciparum luciferase growth in erythrocytes, 48 h | 5.9% of 310,000 active | Potency, µM (titrated, usually from 28.7 µM), for inactives: at the top dose activity change, negative = inhibition, usual class: inhibitors | AID 504832; also: potency is read from the fitted curve at half-maximal effect
#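 Read-out is firefly luciferase luminescence from an integrated reporter in P. falciparum, so falling signal marks reduced parasite growth. Infected erythrocytes were at 2% hematocrit and 0.1% parasitemia (final) in Albumax-supplemented RPMI 1640.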
# FBPA Giardia inh – inhibitors of Giardia lamblia fructose-1,6-bisphosphate aldolase. A8B2U2. purified Giardia FBPA. Potency, µM (titrated, usually from 59.6 µM), without a hit: top-dose activity, negative = inhibition, hits mostly inhibitors. 0.71% of 290,000 active; also: potency is read from the fitted curve at half-maximal effect; nearly all actives have a fitted effect of over 55% in size
# Target sequence (A8B2U2 whole entry, looked up): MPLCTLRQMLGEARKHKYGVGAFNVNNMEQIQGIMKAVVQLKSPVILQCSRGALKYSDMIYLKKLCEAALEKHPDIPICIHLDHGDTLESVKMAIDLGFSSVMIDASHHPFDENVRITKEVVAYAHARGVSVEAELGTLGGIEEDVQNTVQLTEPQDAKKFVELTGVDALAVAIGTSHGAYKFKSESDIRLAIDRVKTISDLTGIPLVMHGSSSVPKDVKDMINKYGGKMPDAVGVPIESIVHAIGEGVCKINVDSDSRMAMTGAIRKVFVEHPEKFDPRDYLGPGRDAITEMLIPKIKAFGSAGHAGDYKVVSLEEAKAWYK
#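 40 nM FBPA preincubated 10 min at RT with compound (up to 57.5 uM final), then substrate plus GAPDH/TPI/NAD/arsenate coupling and diaphorase/resazurin added. Fluorescence read after 20 min at RT, 525/598 nm.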
# Sm TGR inh – blocks Schistosoma mansoni thioredoxin glutathione reductase | Q962Y6 | purified TGR, DTNB reduction, TNB absorbance 405 nm | Potency, µM (titrated, usually from 114 µM), inactives show at the highest dose activity change, negative = inhibition, most hits filed as inhibitors | 3% of 360,000 active; also: potency is read from the fitted curve at half-maximal effect; nearly all actives have a fitted effect of over 60% in size
#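 TGR 20 nM + NADPH 100 uM (dispensed conc.), cpd preinc 15 min RT; start with NADPH (500 uM addition) then DTNB (15 mM addition). Kinetic TNB absorbance, 405 nm filter. Four-parameter Hill fit across titration.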
# HCMV inh – blocks human cytomegalovirus replication; HFF cells, HCMV-luciferase reporter, 72 h; stronger effect = lower value; 4.5% of 410,000 active; AID 1259415; activity change, negative = inhibition, % at 57.5 µM; in the data active = activity change below about -60%; inconclusive = no clear call, values can overlap the other calls; inactive = above about -39%
#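 Compounds were evaluated in HFFs infected with an HCMV luciferase reporter virus (MOI 1 PFU/cell). Luciferase in lysates collected 72 h post infection served as the replication measure.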
# Pf growth 96h – inhibits malaria parasite growth, 96 h; Potency, µM (doses to about 28.7 µM), for inactives: at the top dose activity change, negative = inhibition, usual class: inhibitors; 6.9% of 320,000 active; P. falciparum luciferase reporter growth, 96 h; also: potency is read from the fitted curve at half-maximal effect
#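 Infected RBCs, 2% Hct / 0.05% parasitemia final; luciferase-reporter P. falciparum; cpd 96 h, 37 C, 5% CO2; luciferase detection reagent; luminescence.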
# Active calls of the source: *; ? = inconclusive; / = no result given; [ ] = remark or other dose. Unless noted, calls follow the shape of the dose curve; as a rule, active = well fitted curve in the direction sought with a large enough effect; inconclusive = small, poorly fitted or top-dose-only effect, or another doubt; inactive = no such curve, though single readings can be large; an effect the other way counts as inactive or inconclusive. % is scaled to controls: 0 for no effect and ±100 for the full control effect.
SMILES,Pf growth 48h,FBPA Giardia inh,Sm TGR inh,HCMV inh,Pf growth 96h
Cc1ccc(-n2ncc(C(=O)N3CCc4ccccc4C3)c2NC(=O)c2ccco2)cc1C,-9.7%,?,31.6µM*,-39.2,1.6%
CN1CCN(CC(C)(C)NS(=O)(=O)c2ccccc2)CC1,/,/,/,-61.3*,/
CC(=O)N1[C@H](C)C=C[C@]1(Cc1ccccc1)C(=O)NCc1ccc(C)o1,/,-4.3%,/,/,/
CC(C)(C)c1ccc(OCC(=O)Nc2ccncc2)cc1,25.8%,5.5%,1.4%,?,0.5%
CCc1ccccc1N(C(=O)CNC(=O)c1ccco1)C(C(=O)NC1CCCC1)c1cccnc1 (centres undefined),5.5%,/,1.6%,22.7,16.9%
O=C(CN1CCC(C(O)(c2ccccc2)c2ccccc2)CC1)Nc1cc(Cl)ccc1Cl,?,11.8%,12.8%,55.1,130.4%
CCOC(=O)C1=C(N)OC2=C(C(=O)CCC2)C12C(=O)N(C)c1ccccc12 (centres undefined),11.5%,5.3%,-14.9%,78.1,20.9%
Cc1ccc(C)c(C(=O)Nc2nc3ccccc3[nH]2)c1,42.6%,-9.6%,3.9%,43.2,52.9%
O=C(Nc1cccc(Cl)c1)OC1CCCCc2cccnc21 (centres undefined),3.7µM*,-7.3%,10.7%,3.5,-24.6%
CCCNC(=O)OC[C@H]1O[C@H](CCO/N=C(\C)CCN2CCc3nc(-c4ccccc4)c(-c4ccccc4)cc3C2)C=C[C@@H]1Oc1ccc(OC)cc1,5.86µM*,-7.3%,-22.4%,/,4.65µM*
COc1cccc(NC(=O)c2ccccc2NS(C)(=O)=O)c1,5.5%,1.4%,2.9%,77.8,/
Cc1cccc(C)c1NC(=O)CSc1ncc2c(n1)-c1ccc(Cl)cc1N(Cc1ccccc1)S2(=O)=O,/,/,5.3%,-98.7*,/
CC(=O)NC12CC3CC(C1)CC(C(=O)N1CCN(S(=O)(=O)c4ccc(C(C)C)cc4)CC1)(C3)C2,0.4%,/,-8.5%,-7.8,11.7µM*
COC(=O)c1ccc2c(=O)n(CCN3CCOCC3)c(SCC(=O)C(C)(C)C)nc2c1,?,0.9%,21.2%,-8.7,13.1µM*
CCc1nc2ccc(C(=O)Nc3cccc(OCC(=O)N(C)C)c3)cn2c1N(C)Cc1cc2ccccc2s1,/,/,/,-18.0,/
CC(C)c1onc(C(=O)N2CCN(c3ccccc3)CC2)c1[N+](=O)[O-],5.22µM*,1.2%,-14.3%,-2.3,?
CC(=O)OCC(CO)OC(C)=O (centres undefined) (tested in a mixture with another compound),/,-3.2%,/,/,/
O=C(NC(NC(=S)Nc1ccc(Cl)cc1Cl)C(Cl)(Cl)Cl)c1cccc([N+](=O)[O-])c1 (centres undefined),1.65µM*,-5.5%,3.3%,4.0,?
COc1ccc(N(CC(=O)Nc2cc(C)ccc2C)S(=O)(=O)c2ccccc2[N+](=O)[O-])c(OC)c1,2.94µM*,-0.4%,/,3.9,37.6%
COc1ccc(-c2nn(CC(=O)NCc3ccccc3)c3c2cnc2ccc(F)cc23)cc1,/,/,20.2%,29.3,/
O=C(NC(NC(=S)Nc1ccccc1)C(Cl)(Cl)Cl)c1cccc(Cl)c1 (centres undefined),?,0.2%,-32.2%,-78.5*,13.1µM*
C#C[C@]1(O)CC[C@@H]2[C@H]3CCC4=Cc5oncc5C[C@]4(C)[C@@H]3CC[C@@]21C,/,0.3%[21.7 µM],/,/,/
COc1ccc(C2c3c(n(C)c4ccccc34)C(=O)N2CC(=O)Nc2ccc(Cl)cc2)cc1 (centres undefined),/,/,2.3%,0.0,/
CNC(=O)C1CCC(Cn2c(=O)c3sccc3n(CC(=O)NCc3cccc(OC)c3)c2=O)CC1 (centres undefined),/,/,0.2%,32.3,/
Cc1onc(-c2c(Cl)cccc2Cl)c1C(=O)N=C(N)N1CC(C)OC(C)C1 (centres undefined),3.29µM*,-0.5%,5.6%,-1.2,11.7µM*
SMILES,Pf growth 48h,FBPA Giardia inh,Sm TGR inh,HCMV inh,Pf growth 96h
CC1CN(C(=O)CSc2nnc(-c3ccncc3)n2-c2ccccc2)CC(C)O1 (centres undefined),24.0%,-0.2%,-1.5%,/,10.4µM*
Cc1c(Cl)cccc1NC(=S)N1CCC(N(C)CC2CCCO2)CC1 (centres undefined),3.9%,2.1%,-20.5%,-19.7,6.57µM*
Cc1cccc(N2CCN(C(=O)c3cc(S(=O)(=O)N4CCCC4)cn3C)CC2)c1C,9.28µM*,-4.0%,10.0%,-39.5,?
CCc1nc(SC)ncc1C(=O)NCc1cccc(Br)c1,/,/,-3.4%,2.5,/
Cc1ccc(CNC(=O)CCc2cn(C)c3ccccc23)cc1,16.8%,1.3%,-1.4%,?,13.1µM*
Cc1nc(CN2CCN(C(=O)c3ccc(C(C)(C)C)cc3)CC2)cs1,/,-17.2%,-3.4%,-31.6,11.7µM*
COc1ccc(CNC(=O)c2cc(-c3cccs3)nc3ccccc23)c(OC)c1,/,/,0.1%,4.3,/
Brc1cc2ccccc2[n+](Cc2ccccc2)c1,?,/,-13.1%,-101.4*,?
O=C(C[n+]1cc(Br)cc2ccccc21)c1ccc(Cl)cc1,?,-4.3%,-5.7%,31.6,13.1µM*
CCC(/C=C1\Sc2ccc(OC)cc2N1CCO)=C\c1sc2ccc(OC)cc2[n+]1CCO,0.586µM*,?,11.2µM*,-97.7*,7.38µM*
Cc1ccc(CNC(=O)C2(CC(C)C)C=CCN2C(=O)c2ccccc2)o1 (centres undefined),/,-13.7%,/,/,/
CC(C)[C@H](NC(=O)N1CC(=O)Nc2ccccc21)C(=O)N1CCC[C@@H]1C(=O)O,-4.2%,-15.7%,-5.0%,-16.9,-2.3%
CCC(=O)c1ccc(N2CCCCC2)c(F)c1,1.1%,-0.1%,-22.7%,23.9,8.28µM*
Cc1cc(OC(F)F)ccc1NC(=S)NC1CCCC1,?,-3.7%,6.9%,3.3,13.1µM*
Cc1sc2ncnc(NCC3CCCO3)c2c1C (centres undefined),4.9%,/,7.8%,-28.6,128.1%
O=C(c1cc(-c2ccncc2)nc2ccc(Br)cc12)N1CCN(Cc2ccc3c(c2)OCO3)CC1,10.4µM*,-4.6%,-8.8%,0.0,4.6%
CCN(CC)c1ccc2c(O)cc(=O)oc2c1,0.0%,0.2%,2.7%,19.8,74.0%
CC(=O)Nc1cnn(Cc2ccc(Br)cc2)c1,4.1%,5.8%,-12.2%,22.3,/
CSc1nnc(-c2ccc(NC(N)=S)cc2)o1,7.9%,-4.6%,3.9%,37.1,11.3%
Cc1ccc(C(=O)N2[C@@H]3CN(C)C(=O)[C@@]2(Cc2ccccc2)[C@H]2C(=O)N(Cc4ccccc4)C(=O)[C@@H]32)cc1,/,/,/,4.0,/
CCOc1ccc(CC(=O)N/N=C/c2sccc2C)cc1,1.7%,-2.1%,1.1%,5.3,75.0%
Oc1ccc(/C=N/Nc2cc(N3CCOCC3)nc(N3CCOCC3)n2)cc1O,?,?,50.1µM*,-26.4,28.9%
O=C(O)CCN1CCN(S(=O)(=O)c2ccc3ccccc3c2)CC1,1.1%,-26.6%,5.0%,-8.5,15.6%
O=C(CCn1c(=O)c2cccn2c2cccnc21)NCc1ccccc1F,/,/,-0.9%,-27.8,/
